Data on 40 compounds can be found in PubChem BioAssay (NCI).

About 79,000 compounds went through this panel and 15% of them were active in at least one assay; those are over-represented in the sample as a whole. Values without a mark were called inactive. Calls of active or inactive are those of the source. Cut-off read from the data, not from the text of the source: active = growth inhibition above about 70%; inactive = the rest.

The first assay can be described thus: NCI Yeast Anticancer Drug Screen. Data for the mlh1 rad18 strain (AID 175). The settings on record: S. cerevisiae mlh1 rad18 strain growth inhibition; at 50.0 µM (retest, dose inferred, filed as 5.0); hits give high values. An outline of the steps:
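Inhibition values reflect reduced growth of mutant yeast versus vehicle-treated controls following compound exposure; the mutations affect DNA damage repair.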
As to `O=[N+]([O-])c1cc[n+]([O-])c2ccccc12`, the growth inhibition was 99% (active).
Turning to `COc1c[c]([Hg][O]C(C)=O)c(OC)c(NC(=O)CC(C)=O)[c]1[Hg][O]C(C)=O`, the growth inhibition was 95% (active).
Still for that read-out and setting: in the case of `CN(C)c1ccc(C2N(Cc3ccc(N(CCCl)CCCl)cc3)CCCN2Cc2ccc(N(CCCl)CCCl)cc2)cc1` it was 99% (active); in that of `CC(=O)c1ccc(-[n+]2c(C)cc(-c3ccccc3)cc2C)cc1`, -6%.
Consider `[O]=[Sb]([OH])([OH])[c]1ccc(NC2OC(CO)C(O)C(O)C2O)cc1` (stereo not given), for which the growth inhibition is -3%.
As to `CCC1CN1P(=O)(Oc1ccccc1)N1CC1CC` (stereo not given), the growth inhibition was 6%.
Regarding `CCN(CC)CC(=O)c1cc2ccccc2c2ccccc12`, the growth inhibition is 98% (active).
Take `O=C1CCCC1Cl` (stereo not given): the growth inhibition is 3%.
Consider `N#C[S-].[La+3].c1ccc(-c2ccccn2)nc1.c1ccc(-c2ccccn2)nc1.c1ccc(-c2ccccn2)nc1`, for which the growth inhibition was 99% (active).
With `O=c1s[se]c2ccccc12`, the growth inhibition was 97% (active).
Still for that read-out and setting: in the case of `O=C(CCl)Nc1ccc(Cl)cc1` it was 45%; in that of `O=C1N[C@H]2[C@H](O)[C@H](O)[C@@H](O)[C@H](O)[C@@H]2c2cc3c(c(O)c21)OCO3`, 84% (active); in that of `O=C(Nc1n[c]([Hg][Cl])[c]([Hg][Cl])s1)OCc1ccccc1`, 98% (active).
Take `CC[C@@]1(O)C[C@H](OC2CC(N(C)C)C(O)C(C)O2)c2c(cc3c(c2O)C(=O)c2c(O)ccc(O)c2C3=O)[C@H]1C(=O)OC` (stereo not given in full): the growth inhibition is 98% (active).
With `CCCCCc1cc(O)c(CCCC)c(O)c1`, the growth inhibition is 87% (active).
With `NC(=O)/C=C/c1ccc([As]=O)cc1` (stereo not given), the growth inhibition was 39%.
Take `O=[N+]([O-])c1cccc(SC(Cl)(Cl)Cl)c1`: the growth inhibition was 99% (active).
As for `COc1cc(/C=C(/C)[N+](=O)[O-])ccc1O`, the growth inhibition was 99% (active).
Take `CCC[CH2][Sn]1([CH2]CCC)[O]CC(CN2CCOCC2)[O]1` (stereo not given): the growth inhibition is 44%.
For `O=C1CN2CCCCC2CN1` (stereo not given), the growth inhibition is -114%.
As to `CCC[CH2][Sn]([CH2]CCC)([O]C(=O)CCC(C)=O)[O]C(=O)CCC(C)=O`, the growth inhibition is 98% (active).
`C[CH2][Sn]([F])([CH2]C)[CH2]C`: the growth inhibition was 89% (active).
On the same count and under the same terms, the result for `CN(C)CCBr` reads 95% (active); that for `O=[N+]([O-])c1ccc2c3c(cccc13)CC2`, 90% (active).
On the same count and under the same terms, the result for `CC1=CC2CC(C)=C(CC[C@]3(C)CC[C@H]([C@@H](C)C(=O)O)OO3)C(C)(C)C2CC1` (stereo not given in full) reads 98% (active); that for `ClC(CN1CCCCC1)C(Cl)c1ccccc1` (stereo not given), 57%; that for `CCOC(=O)c1ccc(N=Cc2ccc(N(CCCl)CCCl)cc2C)cc1`, 73% (active).
Regarding `CN=C(N)N/N=C(\C)c1ccc2sc3ccc(/C(C)=N/NC(N)=NC)cc3c2c1`, the growth inhibition was 17%.
Turning to `c1cc2n[pH]nc2cn1` (stereo not given), the growth inhibition was 6%.
For `O=[N+]([O-])c1ccc(Br)c([N+](=O)[O-])c1`, the growth inhibition was 98% (active).
`O=C(CBr)NC1CCCCC1`: the growth inhibition was 96% (active).
On to `CC(C)C12C=C3CCC4C(C)(C(=O)O)CCCC4(C)C3(CC1)OO2` (stereo not given), for which the growth inhibition was 95% (active).
The same measure, in the same setting: in the case of `IC(I)=C(I)I` it was 91% (active); in that of `Clc1ccc2c(c1)C(c1ccccc1Cl)=NCC(SCCN1CCOCC1)=N2`, 95% (active).
As to `CCOP(=O)(OCC)/C(C#N)=C/c1ccc(Br)cc1`, the growth inhibition is 97% (active).
The same measure, in the same setting: the result for `Cc1ccc(C(=O)C2C(c3ccccc3)N2C2CCCCC2)cc1` (stereo not given) reads 92% (active).
Consider `CN(C)c1ncnc2c1ncn2C1OC(CO)C2NP(=O)(N(CCCl)CCCl)OC21` (stereo not given), for which the growth inhibition is 23%.
The same measure, in the same setting: in the case of `Nc1nc(N)c(-c2ccc(Cl)c(Cl)c2)c(CCc2ccc(CNC(=O)c3cccc(S(=O)(=O)F)c3)cc2)n1` it was 98% (active).
In the case of `C[CH2][Pb]([CH2]C)([CH2]C)[O]C(=O)COc1ccc(Cl)cc1Cl`, the growth inhibition is 96% (active).
For `O=C(OCC(CCl)OC(=O)C(Cl)(Cl)Cl)C(Cl)(Cl)Cl` (stereo not given), the growth inhibition is -53%.

Still in this assay, the particulars now being: S. cerevisiae mlh1 rad18 strain growth inhibition; at 50.0 µM; hits give high values.
Take `O=[N+]([O-])c1cc[n+]([O-])c2ccccc12`: the growth inhibition is 98% (active).
Regarding `COc1c[c]([Hg][O]C(C)=O)c(OC)c(NC(=O)CC(C)=O)[c]1[Hg][O]C(C)=O`, the growth inhibition was 88.6% (active).
The same measure, in the same setting: the result for `CN(C)c1ccc(C2N(Cc3ccc(N(CCCl)CCCl)cc3)CCCN2Cc2ccc(N(CCCl)CCCl)cc2)cc1` reads 32.9%; that for `CC(=O)c1ccc(-[n+]2c(C)cc(-c3ccccc3)cc2C)cc1`, 21.9%.
As to `[O]=[Sb]([OH])([OH])[c]1ccc(NC2OC(CO)C(O)C(O)C2O)cc1` (stereo not given), the growth inhibition was -10.4%.
Same read-out and setting: in the case of `CCC1CN1P(=O)(Oc1ccccc1)N1CC1CC` (stereo not given) it was -20%; in that of `CCN(CC)CC(=O)c1cc2ccccc2c2ccccc12`, 99% (active).
With `O=C1CCCC1Cl` (stereo not given), the growth inhibition is 56.9%.
Still for that read-out and setting: in the case of `N#C[S-].[La+3].c1ccc(-c2ccccn2)nc1.c1ccc(-c2ccccn2)nc1.c1ccc(-c2ccccn2)nc1` it was 91.3% (active); in that of `O=c1s[se]c2ccccc12`, 91.9% (active).
Turning to `O=C(CCl)Nc1ccc(Cl)cc1`, the growth inhibition was 61.2%.
With `O=C1N[C@H]2[C@H](O)[C@H](O)[C@@H](O)[C@H](O)[C@@H]2c2cc3c(c(O)c21)OCO3`, the growth inhibition was 58.2%.
Regarding `O=C(Nc1n[c]([Hg][Cl])[c]([Hg][Cl])s1)OCc1ccccc1`, the growth inhibition is 98.9% (active).
For `CC[C@@]1(O)C[C@H](OC2CC(N(C)C)C(O)C(C)O2)c2c(cc3c(c2O)C(=O)c2c(O)ccc(O)c2C3=O)[C@H]1C(=O)OC` (stereo not given in full), the growth inhibition was 93.2% (active).
The same measure, in the same setting: the result for `CCCCCc1cc(O)c(CCCC)c(O)c1` reads 99% (active); that for `NC(=O)/C=C/c1ccc([As]=O)cc1` (stereo not given), 99% (active); that for `O=[N+]([O-])c1cccc(SC(Cl)(Cl)Cl)c1`, 99.3% (active).
For `COc1cc(/C=C(/C)[N+](=O)[O-])ccc1O`, the growth inhibition was 99.2% (active).
Consider `CCC[CH2][Sn]1([CH2]CCC)[O]CC(CN2CCOCC2)[O]1` (stereo not given), for which the growth inhibition is 88.8% (active).
Turning to `O=C1CN2CCCCC2CN1` (stereo not given), the growth inhibition was 5.35%.
With `CCC[CH2][Sn]([CH2]CCC)([O]C(=O)CCC(C)=O)[O]C(=O)CCC(C)=O`, the growth inhibition is 91.7% (active).
On to `C[CH2][Sn]([F])([CH2]C)[CH2]C`, for which the growth inhibition is 88.3% (active).
Regarding `CN(C)CCBr`, the growth inhibition was 96.7% (active).
Consider `O=[N+]([O-])c1ccc2c3c(cccc13)CC2`, for which the growth inhibition was 18.4%.
Still for that read-out and setting: the result for `CC1=CC2CC(C)=C(CC[C@]3(C)CC[C@H]([C@@H](C)C(=O)O)OO3)C(C)(C)C2CC1` (stereo not given in full) reads 91.4% (active).
For `ClC(CN1CCCCC1)C(Cl)c1ccccc1` (stereo not given), the growth inhibition is 35.1%.
Regarding `CCOC(=O)c1ccc(N=Cc2ccc(N(CCCl)CCCl)cc2C)cc1`, the growth inhibition is 37.9%.
On to `CN=C(N)N/N=C(\C)c1ccc2sc3ccc(/C(C)=N/NC(N)=NC)cc3c2c1`, for which the growth inhibition is 30.2%.
As to `c1cc2n[pH]nc2cn1` (stereo not given), the growth inhibition was 43.5%.
For the compound `O=[N+]([O-])c1ccc(Br)c([N+](=O)[O-])c1`, the growth inhibition was 99.2% (active).
For the compound `O=C(CBr)NC1CCCCC1`, the growth inhibition is 93% (active).
As to `CC(C)C12C=C3CCC4C(C)(C(=O)O)CCCC4(C)C3(CC1)OO2` (stereo not given), the growth inhibition was 96.9% (active).
On to `IC(I)=C(I)I`, for which the growth inhibition is 90.1% (active).
`Clc1ccc2c(c1)C(c1ccccc1Cl)=NCC(SCCN1CCOCC1)=N2`: the growth inhibition is 91.5% (active).
As for `CCOP(=O)(OCC)/C(C#N)=C/c1ccc(Br)cc1`, the growth inhibition is 92% (active).
As for `Cc1ccc(C(=O)C2C(c3ccccc3)N2C2CCCCC2)cc1` (stereo not given), the growth inhibition is 71.6% (active).
For `CN(C)c1ncnc2c1ncn2C1OC(CO)C2NP(=O)(N(CCCl)CCCl)OC21` (stereo not given), the growth inhibition was 28.4%.
In the case of `Nc1nc(N)c(-c2ccc(Cl)c(Cl)c2)c(CCc2ccc(CNC(=O)c3cccc(S(=O)(=O)F)c3)cc2)n1`, the growth inhibition is 54%.
As to `C[CH2][Pb]([CH2]C)([CH2]C)[O]C(=O)COc1ccc(Cl)cc1Cl`, the growth inhibition is 97% (active).
As to `O=C(OCC(CCl)OC(=O)C(Cl)(Cl)Cl)C(Cl)(Cl)Cl` (stereo not given), the growth inhibition is 54.8%.
